Assay results taken from ChEMBL document CHEMBL3988442, “University of Dundee, Small-Polar-MMV Screening Library” (2021).
Out of some 48,000 compounds screened, about 13,000 (27%) showed an effect of 50% or more. The list shows a part of the results.

Test system: Wolbachia pipientis
Assay: Anti-Wolbachia Cell-Based Screen
Assay type: functional
Set-up: scale not given: in the data most compounds retested in dose-response had high values
Settings: 5 µM

Structure (SMILES)	Percent Effect [%]
CCN1CCOCC2(CCCN(C(=O)c3ccccc3F)C2)C1.O=C(O)C(F)(F)F (configuration not stated)	106.1
OCCNc1cc(N2CCC(n3cc(C4CCCC4)nn3)CC2)ncn1	104
O=C(O)C(F)(F)F.O=C1COC2(CCN(Cc3nccs3)CC2)CN1c1ccccc1	109.8
O[C@H]1[C@H](n2cc(-c3ccccn3)nn2)c2ccccc2C12CCNCC2	-37
CCOc1ccc(CN2CCN(CCOC)[C@@H]3CS(=O)(=O)C[C@@H]32)cc1	-4.58
COCCC1(CNC(=O)NC2CCCN(C)C2)CC1 (configuration not stated)	-18.26
COc1ccccc1CNC(=O)C(C)N1CC(n2cc(C)cn2)C1 (configuration not stated)	-24.87
CC(C)(C)C(=O)CN1CCc2ccccc2NCCC1=O	91.03
CCN1CCCC1CNCc1cc2cc(OC)ccc2[nH]c1=O (configuration not stated)	59.94
Cc1nn(-c2ccccc2)cc1C(=O)N1CCCN2CCCC2C1 (configuration not stated)	6.19
O=C1CCCN1CC1CN(C(=O)C2CCOCC2)Cc2nccn2C1 (configuration not stated)	-10.76
CN(C)c1ccc(NC(=O)NCc2cccnc2N(C)C)cn1	100.5
CCCn1nc(C(=O)NCCc2nnc3n2CCC3)ccc1=O	5.324
Cc1cccc(CN(C(=O)CS(C)(=O)=O)C(C)C)c1	-6.499
CNCc1cn(CC2CCN(CC(C)(C)CN3CCCC3)CC2)nn1	-11.44
CC1(C)CN=C(N2CCN(CC3CCOC3)CC2)S1 (configuration not stated)	102.4
CCCC1(CNCc2ncc[nH]2)CCC1	-4.212
COCC1CCN(S(=O)(=O)N2C[C@@H](C)[C@@](C)(O)C2)CC1	1.126
CCc1ccc(CN2C[C@@H]3COC[C@H](NS(C)(=O)=O)[C@@H]3C2)o1.O=C(O)C(F)(F)F	136.7
Cc1ccnc(OC[C@]23COC[C@H]2CN(C(=O)C2=CCCCC2)C3)n1	104.7
CN(C)c1cccc(C2CCN(C3COCC3O)CC2)n1 (configuration not stated)	145.5
CN1CC2(CCN(C(=O)CCCOCc3ccccc3)C2)OC1=O (configuration not stated)	107.9
Cc1cnn(CC2CCCN2C(=O)c2ccc3nnc(C)n3c2)c1 (configuration not stated)	-11.91
CC(=O)N1CCN(Cc2ccc3c(c2)OCCO3)CC(O)C1 (configuration not stated)	-5.239
Cc1c(C2=NS(=O)(=O)N(C)C(C(=O)Nc3ccc(Br)cc3)=C2)cnn1C	158.8
CC(Cn1ccnc1)NC(=O)N1CCN(Cc2cccnc2)CC1 (configuration not stated)	-2.682

Structure (SMILES)	Percent Effect [%]
CCC(CNC(=O)c1cncc(Br)c1)N1CCc2ccccc2C1 (configuration not stated)	4.86
CCOC(=O)CSc1ccc(-c2nc(C)no2)cn1	-12.26
O=C(CN1CCCS1(=O)=O)Nc1ccc(OC(F)F)cc1	5.702
CC(C)CNC(=O)CC1OCCc2ccsc21 (configuration not stated)	-17.3
CCCSCC(=O)Nc1ncn(CC(=O)NCc2ccccc2)n1	0.11
Cc1ccc(C(=O)N2C[C@H]3CC[C@@H]2CN(S(=O)(=O)N(C)C)C3)c(O)c1	-19.11
CN(C)C(=O)N1CCN(C)c2ncccc2C1	5.475
O=C(NCC1CCN(CCc2ccccc2)C1)NCC1(O)CCC1 (configuration not stated)	-8.264
COc1c(CNC(C)C(=O)NC2CCCC2)c(C)nn1C (configuration not stated)	6.635
NC(=O)c1ccc(OCCCN2CCC3(CC2)OCCCC3O)cc1 (configuration not stated)	101.3
Cc1ccc(CN2CC[C@H](c3nc4cccc(C(N)=O)c4[nH]3)C2)cc1	-7.444
COc1ncccc1CN1C[C@H](C(=O)N2CCCO2)[C@@H]2CCO[C@@H]2C1	0.1445
CCOCCS(=O)(=O)Cc1ccn(-c2cccc(F)c2)n1	-15
CC(C)(O)CCc1ccc(C(=O)NCCC2CCOC2)cc1 (configuration not stated)	-23.58
CCSCc1ccc(C(=O)N2CCCN(CC(N)=O)CC2)cc1	111.3
O=C(Nc1ccc(F)c(-n2cccc2)c1)NC1(CCO)CCOCC1	29.93
O=C(c1cc(C2CC2)[nH]n1)N1CCN(c2nccs2)CC1	-6.646
CC(=O)NCCC1CCCCN1S(=O)(=O)c1cccc(C#N)c1 (configuration not stated)	-10.91
COc1cc(C2C3=C(COC3=O)Nc3[nH]nc(C)c32)cc2c1OCO2 (configuration not stated)	-6.627
O=C(C1CCCOC1)N1CCCc2ccccc21 (configuration not stated)	-6.498
CCc1nc(CN2CCCN(C(=O)C3CCOCC3)CC2)cs1	-0.509
Cn1cccc1C(=O)N[C@@H]1CN(Cc2ccsc2)[C@@H]2COC[C@@H]21.O=C(O)C(F)(F)F	-6.344
COCCCSc1ccc(NCc2ccc(C)cn2)cc1	-7.055
CCOCc1cnc2n1CCN(C(=O)c1cn(C)c3ccccc13)C2C (configuration not stated)	101.9
CN(Cc1cn2c(n1)CN(Cc1ccsc1)CC2)Cc1ccco1.O=C(O)C(F)(F)F.O=C(O)C(F)(F)F	-7.727
Cc1ccnn1-c1ccc(C(=O)N2CCCC(n3ccnc3)C2)cc1 (configuration not stated)	116.9

Structure (SMILES)	Percent Effect [%]
O=S(=O)(C1CC1)N1CCCC2(COCCN(c3nncs3)C2)C1 (configuration not stated)	1.243
O=C(c1cc(F)cc(Cl)c1)N1CCN(CCO)[C@@H]2CS(=O)(=O)C[C@@H]21	-9.741
Cc1cc(-c2nccs2)nc(C2CCN(Cc3ccccn3)CC2)n1	103.9
CN1C[C@@H](N)C[C@H]1c1nc(-c2ccc3c(c2)OCO3)no1	-7.718
CC(C)COCC1CN(Cc2ccc3c(c2)OCO3)Cc2ncn(C)c21.O=C(O)C(F)(F)F.O=C(O)C(F)(F)F (configuration not stated)	29.31
CS(=O)(=O)NC(=O)c1cc(Cl)c2c(c1)OCCCO2	1.063
Cc1cc(C)n(C2CN(CC(O)COc3ccc(F)cc3)C2)n1 (configuration not stated)	3.815
COCCN1CCC1c1cc(NC2CCCC2)nc(C)n1 (configuration not stated)	74.49
COCCCN(Cc1cnc(-c2ccccn2)nc1)C1CCN(C)CC1	120.4
CCNC(=O)NC1CN(Cc2ccncc2Cl)C[C@@H]1OC (some centres not stated)	-18.14
CCC(CC)(CNC(=O)OC(C)(C)C)NC(=O)C1CCCO1 (configuration not stated)	-2.751
CC(Oc1cccc(F)c1)C(=O)N(CC(N)=O)C1CCCC1 (configuration not stated)	-28.68
CCC(=O)N1CSCC1C(=O)N(C)CCc1ccccc1 (configuration not stated)	-0.07211
O=C(Cn1cc(I)cn1)N1CCNC1=O	104.2
CN(Cc1ccco1)C[C@H]1OC[C@@H]2CCN(Cc3cccs3)C[C@@H]21.O=C(O)C(F)(F)F.O=C(O)C(F)(F)F	-12.79
Cc1ccc(C(=O)N(Cc2ccc(F)cc2F)C2CC2)c(=O)[nH]1	-11.26
CC1CCN(c2cc(-n3cnc(C(=O)N4CCSCC4)c3)ncn2)CC1	13.65
Cc1cc(NC(=O)CN2CCn3c(nnc3C(C)C)C2)no1	1.243
CN1CCCC(N(C)S(=O)(=O)c2cccc3ncccc23)C1 (configuration not stated)	142.2
Cn1cc(CN2CCc3c(COCC4CC4)cncc3C2)cn1.O=C(O)C(F)(F)F.O=C(O)C(F)(F)F	4.622
I.c1ccc(OCCNC2=NCCCN2)cc1	111
CCn1c(CN(C)CC(=O)N(C)C)nc2c(F)cccc21	-12.46
Cc1nc(NS(=O)(=O)c2ccc(F)c(Br)c2)no1	-14.77
CC(C)c1nnc(NC(=O)N2CCCC2c2ccncc2)s1 (configuration not stated)	0.4499
CC(C)c1cnc(CN2CCCC(c3cc(C(N)=O)[nH]n3)C2)o1 (configuration not stated)	94.99
CC(=O)N1CCO[C@@H]2CN(S(=O)(=O)c3cccs3)CC[C@@H]2C1	114.4

Structure (SMILES)	Percent Effect [%]
O=C(Cc1ccco1)N1C[C@@H]2COC[C@]2(COCC2CCOCC2)C1	-6.133
CCc1nc(NS(=O)(=O)c2cc(C)ccc2F)no1	7.249
Cc1nc(C)c(S(=O)(=O)NC(=O)c2sccc2C)s1	101.5
CCC(c1ccccc1)N1CCN(C(=O)c2cc(C(N)=O)c[nH]2)CC1 (configuration not stated)	-8.4
Cc1noc2ncc(C(=O)NCC3CCOC3)cc12 (configuration not stated)	-15.76
CN1C[C@@H]2CC[C@H](C1)N(Cc1ccccc1OCCN1CCOCC1)C2	-8.693
O=C1CC(NCc2ccncc2)CN1CCc1cccc(Cl)c1 (configuration not stated)	73.7
O=C(CN1CCCC(CO)C1)NCCOc1cccc(Cl)c1 (configuration not stated)	0.8563
Cc1ccc2c(c1)C1(CC2)CCN(CC(=O)O)CC1.O=C(O)C(F)(F)F	-2.152
CCCS(=O)(=O)N1CCN(CC(F)(F)F)CC1	16.36
NC(=O)c1cnc(NC2CCN(c3ccccc3)CC2)c(Cl)c1	-3.801
COc1ccccc1OCCNc1snc(Cl)c1C#N	-4.663
O=C(O)C(F)(F)F.O=C(c1c[nH]cn1)N1CCC(F)(F)C2(CCN(c3cnccn3)C2)C1 (configuration not stated)	-14.15
Cn1nccc1-c1ccc2nc(C3CCN(CCO)CC3)nn2c1.O=C(O)C(F)(F)F	-15.06
COCCCN1C(=O)CC[C@H]2CN(c3nc4ccccc4s3)CC[C@H]21	-8.201
CC(C)C(NC(=O)Cc1ccccc1)C(=O)NCc1ccc(O)nc1 (configuration not stated)	106
Cc1ccc(CN2CCOCC2)cc1NCc1ccsc1	-9.351
CC(C)C(=O)Nc1cccc(CNC(=O)CSCc2ccccn2)c1	119.7
Cc1cc(CNC(=O)CN2CCN(C(=O)OC(C)(C)C)CC2)ccc1F	-110.5
COCc1nc(CN2CC(=O)N(C)c3ccccc3C2=O)no1	-2.193
CC(C)C(=O)N1CCCN(C(=O)NC2CCc3ccccc3C2)CC1 (configuration not stated)	16.47
CN(C)CCn1ccnc1C1CCN(C(=O)CCc2cccnc2)CC1	-5.205
O=C(COc1cccc(F)c1)N1C[C@@H](CN2CCCC2)C[C@H](CO)C1	-0.02776
COc1ccccc1Oc1ncccc1CNC(=O)[C@H](C)O	-22.76
